From PubChem
Rows were chosen to be rich in hits. Some 4.3% of all compounds tested hit in one or more screens of this group.
ADAM17 inh: inhibitors of human ADAM17; P78536; recombinant ADAM17, EDANS/DABCYL FRET peptide cleavage; inhibition, % at 6.95 µM; 370,000 compounds, 0.83% hits; AID 720648;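 active means inhibition above the mean of compounds lying between control limits plus 3 SD, set per campaign, cut at about 8.5% in these data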;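 further: 0% = DMSO-only wells as the low control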
sPLA2-III inh: Inhibits HGIII-sPLA2 liposome hydrolysis, primary screen | Q9NZ20 | 370,000 compounds, 0.56% hits | QFRET BODIPY PC-A2 liposome hydrolysis, fluorescence | AID 743126 | inhibition, % at 12.2 µM;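 active means inhibition above mean plus 3 SD of compounds lying within the high and low control bounds, cut at about 19% in these data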;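 further: 0% = median of test compound wells and 100% = no enzyme DMSO wells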
Target sequence (Q9NZ20 whole entry, looked up): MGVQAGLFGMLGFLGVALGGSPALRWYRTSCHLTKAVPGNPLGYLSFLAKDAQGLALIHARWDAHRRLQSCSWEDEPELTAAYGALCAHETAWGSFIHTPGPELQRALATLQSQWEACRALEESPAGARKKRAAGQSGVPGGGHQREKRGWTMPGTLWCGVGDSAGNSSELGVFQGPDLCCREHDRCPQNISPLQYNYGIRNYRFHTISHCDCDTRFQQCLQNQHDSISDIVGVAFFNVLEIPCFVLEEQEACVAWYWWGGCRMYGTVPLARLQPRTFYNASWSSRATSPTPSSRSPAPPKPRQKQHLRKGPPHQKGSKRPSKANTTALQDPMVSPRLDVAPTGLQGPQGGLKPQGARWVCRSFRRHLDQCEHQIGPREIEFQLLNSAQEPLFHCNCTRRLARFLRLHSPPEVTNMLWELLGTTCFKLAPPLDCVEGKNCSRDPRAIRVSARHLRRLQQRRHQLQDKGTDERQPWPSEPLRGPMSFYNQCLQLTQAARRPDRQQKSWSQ
NR3A LBD binder: NR3A (human) ligand-binding domain modulation; AID 1259313; 340,000 compounds, 2.5% hits; NR3A LBD differential scanning fluorimetry, Tm shift; 0% = protein alone, 100% = glycine-bound protein; Tm shift relative to glycine control, % at 25 µM;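 active means melting temperature shift of at least 10% of the positive control shift, at one fixed dose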
FAS-TE inh: inhibitors of human fatty acid synthase thioesterase domain. AID 602261. P49327. recombinant FAS-TE, OMFH fluorogenic substrate, fluorescence endpoint. 360,000 compounds, 0.67% hits. inhibition, % at 15 µM;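 active means compounds whose normalised, plate-corrected inhibition of enzyme fluorescence in the single-dose primary screen is 50% or more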;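 further: 0% = DMSO with enzyme and 100% = substrate without enzyme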
ADAM10 inh: inhibits human ADAM10; O14672; recombinant ADAM10, EDANS/DABCYL FRET peptide cleavage, 3 h; inhibition, % at 7 µM; 370,000 compounds, 0.62% hits; AID 720582;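 active means inhibition above a per-campaign cutoff equal to the mean of compounds falling between control-based bounds plus 3 SD, cut at about 20% in these data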;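 further: 0% = DMSO wells while the 100% control is not disclosed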
The depositor's hits bear a star; . = no result shown.

SMILES	ADAM17 inh	sPLA2-III inh	NR3A LBD binder	FAS-TE inh	ADAM10 inh
O=[N+]([O-])c1ccc(COc2ccc(-c3[nH]ncc3-c3ccc(Cl)cc3)c(O)c2)cc1	4	-26	35*	-8	6
CC(C)n1nnnc1C1(C)CCSCC(=O)N1Cc1cccc(C(F)(F)F)c1 (configuration not stated)	-5	-3	.	.	-7
CCC(CC)NC(=O)O[C@H]1CC[C@@]23CCCN2C(=O)CCC[C@H]3C1	-2	5	.	.	-10
CCOC(=O)N1CCN(C(=O)C[C@H]2C[C@@]3(C(=O)OC)C(=C[C@H](C4CCCC4)O[C@@H]3C)N(Cc3ccc(Cl)cc3Cl)C2=O)CC1	3	-14	.	.	6
COCCn1c(=NC(C)=O)sc2cc([N+](=O)[O-])ccc21	-2	10	27*	1	-2
Nc1[nH]c2cc(C(F)(F)F)ccc2c1C(=O)NC1CCCCC1	5	0	.	.	1
CCOc1nc(-c2ccc(OC)cc2)ccc1-c1noc(C)n1	-106	0	25*	21	-414
C/C(=N\O)c1ccc(N2C(=O)C3CC=C(Cl)CC3C2=O)cc1 (configuration not stated)	-1	-4	2	-9	0
CCN(C[C@H]1N[C@@](C)(C(=O)OC)[C@H]2C(=O)N(Cc3ccccc3)C(=O)[C@@H]12)C(=O)NC(C)C	-1	3	14*	-11	-11
COc1ccc(OCC(=O)c2c[nH]c3ccccc23)cc1	1	-4	14*	-4	-2
O=C1CCC[C@H]2Cc3nc4cccc(Cl)c4cc3C[C@]23CCCN13	-5	3	.	.	-8
O=C(Nc1ccc(F)c(Cl)c1)c1nsc(Cl)c1Cl	6	6	15*	6	1
Cc1ccc2nc(SCC(=O)Nc3ccc4c(c3)CCC4)[nH]c2c1	7	-22	0	6	15
CC(C)(C)c1nnc2sc(SCC(=O)c3ccc(Cl)cc3)nn2c1=O	.	.	-26	51*	.
CC(C)(C)N1C(=O)c2ccc(C(=O)Nc3ccc(-c4nc5ccccc5[nH]4)cc3)cc2C1=O	-1	-12	35*	-14	-2
CCOC(=O)c1sc(=S)n(-c2cc(F)ccc2F)c1N	5	11	14*	3	-1
COc1ccccc1/C=N/NC(=O)c1cc2c(ccc3ccccc32)o1	-5	-2	-1	19	-34
CC(C)NC(NC(=O)/C=C/c1ccccc1)C(Cl)(Cl)Cl (configuration not stated)	0	-6	-3	0	-7
COC(=O)c1sccc1NC(=O)CSc1ccccc1NS(=O)(=O)c1ccc(F)cc1	5	-48	-4	30	9
N#CCC(=O)N/N=C/c1cn(Cc2ccc(Cl)c(Cl)c2)c2ccccc12	1	-19	31*	-2	7
O=C(N/N=C/c1ccc(Br)s1)Nc1ccccc1	0	-18	20*	26	-3
Oc1ccc(C[C@@H]2CNC(=S)N2CCc2cc(C(F)(F)F)cc(C(F)(F)F)c2)cc1	1	-9	34*	7	10
CCOC(=O)c1c(C)n(C)c2cc(-c3cccc(C(F)(F)F)c3)c(O)cc12	0	-1	13*	-1	-12
CC(C)Oc1ccc(S(=O)(=O)N2CCCCCC2)c2ccccc12	0	3	.	.	-1
O=C(Nc1nccs1)c1ccc(-c2ccc(F)cc2)o1	3	-2	-17	11	-2
SMILES	ADAM17 inh	sPLA2-III inh	NR3A LBD binder	FAS-TE inh	ADAM10 inh
O=C(Cn1nnc(-c2ccccc2)n1)N/N=C/c1cc([N+](=O)[O-])c(Cl)cc1Cl	-2	-2	16*	17	-5
Cn1cc(CC(=O)Nc2ccc(Nc3cccnc3)cc2)c2ccccc21	-4	-39	.	.	-3
O=C(NCc1ccc(Cl)cc1)c1ccc(-c2ccccc2C(F)(F)F)o1	7	-16	438*	24	14
CC(C)(C)c1ccc(C#C[C@@H]2C=C[C@H](O)[C@@H](COC(=O)Nc3ccccc3)O2)cc1	4	-16	.	.	8
COc1ccc(CCNC(=O)c2cnn(-c3ccccc3)c2N)cc1OC	-1	-4	.	.	2
CS(=O)(=O)N1C[C@]2(c3ccccc3)CC1Cc1ccccc12	-3	4	.	.	-2
CCOCCCNC(=O)C1(O)c2ccccc2NC(=O)N1c1ccc(Cl)cc1 (configuration not stated)	-4	0	12*	-4	3
O=C(NCc1ccc(Cl)cc1)C1CCCN(c2ncccn2)C1 (configuration not stated)	-6	6	.	.	-17
Cc1cc(F)ccc1-c1cc(C(=O)Nc2ccc(F)cc2)[nH]n1	1	-2	.	-6	0
CC(NC(=O)Nc1ccccc1)C(c1cccs1)N1CCOCC1 (configuration not stated)	-1	0	-1	-5	-4
COc1ccc(/C=N/NC(=O)c2ccc(COCC(F)(F)C(F)F)cc2)cc1	-1	5	12*	-1	0
O=C(NNC(=O)c1cccs1)c1ccc(Cl)c(S(=O)(=O)N2CCCC2)c1	2	-10	-1	-3	-7
Cc1ccc(C(=O)Nc2nc3ccccc3s2)s1	-8	-3	18*	4	-13
COc1ccc2c(n1)Sc1nc3ccccc3nc1N2	-15	-11	34*	-26	-33
CN(Cc1ccc(OC(F)F)cc1)C(=O)c1ccc(S(=O)(=O)N(C)c2ccccc2)cc1	6	-15	4	30	2
COC(=O)C1CN(Cc2ccccc2)CCS(=O)(=O)N1Cc1ccccc1F (configuration not stated)	-1	-1	.	.	2
O=C(CSc1nc2ccccc2n1Cc1ccccc1Cl)NN=C/C(Br)=C/c1ccccc1	1	-7	.	.	-4
Cc1cc(Cl)ccc1OCCCC(=O)N/N=C/c1cccc([N+](=O)[O-])c1	2	-1	19*	5	1
CCOC(=O)C1CSCCS(=O)(=O)N1Cc1ccc(C)cc1 (configuration not stated)	1	2	.	.	1
COc1ccc2ccccc2c1/C=N\NC(=O)c1ccc(C)s1	-6	-19	-10	19	-7
Cc1cccc(OCC(=O)Nc2ccc(NC(=O)c3ccccc3)cc2)c1	1	-7	12*	3	4
O=[N+]([O-])c1cccc(S(=O)(=O)Nc2cccc(-c3ccc(N4CCCC4)nn3)c2)c1	3	-38	0	45	5
CCCCc1ccc(NC(=S)Nc2ccc(Nc3ccc(OC)cc3)cc2)cc1	4	13	12*	23	9
